FH mod = Identification of activators of human fumarate hydratase by quantitative high-throughput screening | Fumarate hydratase, mitochondrial (Homo sapiens), P07954 | FH coupled MDH/diaphorase resazurin fluorescence, 15 min | Potency, µM (highest dose often 79.9 µM), most hits filed as inhibitors | hit rate 0.22% among 54,000; note: the screen sought activators but most active calls are inhibition curves; nearly all actives have a fitted effect of over 45% in size
NTMT1 inhibitor = Primary qHTS for Inhibitors of N-terminal methyltransferase 1 (NTMT1): MTaseGlo Assay. N-terminal Xaa-Pro-Lys N-methyltransferase 1 (Homo sapiens), Q9BV86. NTMT1 MTase-Glo SAH luminescence, purified enzyme. Potency, µM (highest dose often 114 µM), hits mostly inhibitors. hit rate 2.5% among 59,000. AID 1645870, 2021; note: nearly all actives have a fitted effect of over 65% in size
DYRK1A inh-1 = Assay for Inhibitors of Dual-Specificity Tyrosine-(Y)-Phosphorylation Regulated Kinase 1A (Kinase-Glo assay); recombinant DYRK1A, Kinase-Glo ATP depletion luminescence; AID 2705, 2010; shares compounds with NTMT1 inhibitor; Potency, µM (top dose mostly 76.9 µM), hits mostly inhibitors; hit rate 80% among 100
CLK4 RBC = Kinase Inhibition Study on Inhibitors of CDC-like Kinase 4 (Reaction Biology data): SAR round 2; shares compounds with NTMT1 inhibitor; Reaction Biology kinase assay, 10 uM ATP; Potency, µM, most hits filed as inhibitors; hit rate 100% among 65; AID 504421, 2011; calls by dose curve
DYRK1A inh-2 = Kinase Inhibition Study on Inhibitors of Dyrk1a (Reaction Biology data); Potency, µM, actives largely listed as inhibitors; hit rate 90% among 65; AID 504424, 2011; shares compounds with NTMT1 inhibitor; Reaction Biology kinase assay, 10 uM ATP;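 active = compounds that showed inhibition of Dyrk1a and received a fitted potency; inactive = compounds that showed no inhibition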
CLK2 RBC = Kinase Inhibition Study on Inhibitors of CDC-like Kinase 2 (Reaction Biology data) | shares compounds with NTMT1 inhibitor | Reaction Biology kinase assay, 10 uM ATP | Potency, µM, hits mostly inhibitors | hit rate 90% among 65;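 active = compound that inhibits Clk2 kinase in the dose series, with an IC50 potency reported; inactive = no inhibition seen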
CLK3 inh = Kinase Inhibition Study on Inhibitors of CDC-like Kinase 3 (Reaction Biology data). Potency, µM, usual class: inhibitors. shares compounds with NTMT1 inhibitor. AID 504428, 2011. hit rate 40% among 65. recombinant CLK3 kinase assay, 10 uM ATP;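 active = compounds that inhibited Clk3 enough in the ten-dose series to give a half-maximal potency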
DYRK1B RBC = Kinase Inhibition Study on Inhibitors of Dyrk1b (Reaction Biology data); shares compounds with NTMT1 inhibitor; Recombinant Dyrk1b kinase assay, 10 uM ATP; Potency, µM, usual class: inhibitors; hit rate 80% among 65; AID 504429, 2011;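 active = compounds whose dose response shows an inhibitor phenotype against the kinase Dyrk1b; inactive = compounds showing no inhibitor phenotype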
Target sequence (Q9Y463 whole entry, looked up): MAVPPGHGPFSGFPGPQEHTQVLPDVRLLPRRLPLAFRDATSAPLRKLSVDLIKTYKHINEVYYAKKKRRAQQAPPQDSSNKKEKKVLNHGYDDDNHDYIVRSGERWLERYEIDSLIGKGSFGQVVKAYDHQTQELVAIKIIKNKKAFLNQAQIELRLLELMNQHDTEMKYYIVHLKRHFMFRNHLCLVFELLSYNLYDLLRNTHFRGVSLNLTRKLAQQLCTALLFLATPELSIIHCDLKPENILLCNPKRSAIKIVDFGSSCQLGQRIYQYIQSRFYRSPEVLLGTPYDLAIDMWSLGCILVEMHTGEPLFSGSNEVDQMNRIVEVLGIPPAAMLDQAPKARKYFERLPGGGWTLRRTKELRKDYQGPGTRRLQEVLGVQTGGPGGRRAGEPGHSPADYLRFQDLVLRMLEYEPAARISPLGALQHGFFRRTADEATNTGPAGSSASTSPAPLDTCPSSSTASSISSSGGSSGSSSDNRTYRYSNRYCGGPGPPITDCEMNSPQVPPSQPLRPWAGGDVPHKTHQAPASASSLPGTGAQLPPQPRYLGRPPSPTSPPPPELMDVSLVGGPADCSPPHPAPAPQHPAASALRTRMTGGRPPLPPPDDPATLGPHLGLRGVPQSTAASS
CLK1 RBC = Kinase Inhibition Study on Inhibitors of CDC-like Kinase 1 (Reaction Biology data). Potency, µM, hits mostly inhibitors. hit rate 90% among 65. recombinant Clk1 kinase assay, 10 uM ATP. shares compounds with NTMT1 inhibitor;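 active = compounds that block the splicing kinase Clk1 enough to give a fitted half-inhibition concentration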
NNMT inh = Counterscreen qHTS for Inhibitors of N-terminal methyltransferase 1 (NTMT1): NNMT MTaseGlo assay; Potency, µM (titrated, usually from 57.1 µM), usual class: inhibitors; AID 1645878, 2021; shares compounds with NTMT1 inhibitor; hit rate 10% among 120; NNMT MTase-Glo luminescence, SAH detection
Each line names hits and unclear results; the compound was inactive in the other large screens (follow-up assays come after a bar, where shown). Only some compounds are listed: those with a hit (about 2.5% of all), similar ones and a draw of the others. Unless noted, calls come from the whole dose curve; as a rule, active = well fitted curve in the direction sought with a large enough effect; inconclusive = small, poorly fitted or top-dose-only effect, or another doubt; inactive = no such curve, though single readings can be large; an effect the other way counts as inactive or inconclusive.

Cc1c(NC(=O)c2cc(C(N)=O)nc3cc(F)ccc23)c(C(F)(F)F)nn1Cc1ccc(C(C)(C)C)cc1	none (no result: FH mod)
NCC(CNc1nc(Nc2cccc(NC(=O)N3CCCC3)c2)ncc1I)C(=O)c1cccs1 (stereo unspecified)	NTMT1 inhibitor inconclusive | NNMT inh inconclusive
CC(=O)c1c(O)cc2cccc3c2c1CC(C)(O)O3 (stereo unspecified)	none
CN1CCCC1CCNc1ncnc2ccc(-c3ccc4c(c3)OCO4)cc12 (stereo unspecified)	none (no result: FH mod) | DYRK1A inh-1 4.12µM | CLK4 RBC 7.09 | DYRK1A inh-2 5.58µM | CLK2 RBC 8.56µM | CLK3 inh inactive | DYRK1B RBC 8.23µM | CLK1 RBC 5.19µM
Cc1nc(C#Cc2ccnc(Cl)c2)c(C)n1-c1ccc(OC(F)(F)F)cc1	NTMT1 inhibitor inconclusive | NNMT inh inactive
c1nc(NCc2ccc3c(c2)OCO3)c2cc(-c3ccc4c(c3)OCCO4)ccc2n1	none (no result: FH mod)
c1nc(NCC2CCCC2)c2cc(-c3ccc4c(c3)OCO4)ccc2n1	NTMT1 inhibitor inconclusive (no result: FH mod) | DYRK1A inh-1 0.0654µM
C=CC(C)(O)C(O)CC1C(C)(O)C(O)C(O)C2C(C)(C)CCCC21C (stereo unspecified)	none
COc1c(C(C)C)c(O)c(O)c2c1C(OC)[C@H]1OC(=O)[C@@]23CCCC(C)(C)[C@H]13 (stereo partly specified)	FH mod 13.2µM | NNMT inh inactive
Cc1cc(CNc2ncnc3ccc(-c4ccc5c(c4)OCO5)cc23)c(C)o1	NTMT1 inhibitor inconclusive (no result: FH mod) | DYRK1A inh-1 0.367µM | CLK4 RBC 0.444 | DYRK1A inh-2 0.581µM | CLK2 RBC 15µM | CLK3 inh inactive | DYRK1B RBC 4.92µM | CLK1 RBC 0.864µM
CN(C)CCNc1ncnc2ccc(-c3ccc4c(c3)OCO4)cc12	NTMT1 inhibitor inconclusive (no result: FH mod) | DYRK1A inh-1 1.64µM | CLK4 RBC 1.94 | DYRK1A inh-2 1.39µM | CLK2 RBC 15µM | CLK3 inh inactive | DYRK1B RBC 7.34µM | CLK1 RBC 4.16µM
O=c1nc(-c2ccccn2)sc2ccccc12	NTMT1 inhibitor 20µM | NNMT inh inconclusive
O=C(Cc1ccccc1)Nc1ccc(S(=O)(=O)Nc2nccs2)cc1	none (no result: FH mod)
c1nc(NCCc2cnc[nH]2)c2ccc(-c3ccc4c(c3)OCO4)cc2n1	none (no result: FH mod) | DYRK1A inh-1 23.2µM
COc1ccc(-c2c(-c3cc(C(=O)O)ccn3)ncn2C)cc1	FH mod inconclusive

Assay outcomes from PubChem.
